The source of these data is PubChem BioAssay AID1053126 (Broad Institute, 2014).

Entries with a potency or affinity are not part of this list. Activity calls are given as the source filed them.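 How the source made its calls: active means cell killing with a fitted half-effect concentration at or below twice the top valid dose; inconclusive means flat curve with 30 to 70 percent drop, or poor fit; inactive means the rest.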

This assay can be described thus: viability loss in HEK293T kidney cells – cell-based, ATP luminescence, cherry-pick, set 6, cytotoxicity control, dose response (AID 1053126). To be noted: CellTiter-Glo ATP luminescence, 72 h; series mostly up to 26 µM.
As to `CC12CC(c3ccccc3O1)C(C(=O)OCc1ccccc1)C(=O)N2` (stereo not drawn), the outcome was inactive. Take `Nc1ccc2ccc3cccc[n+]3c2c1`: the outcome was inactive. For the molecule `CC(C)OP(=O)(O)NC(=O)c1ccccc1`, the molecule was called inactive.
